For test [1], the system named is Wnt5a (protein binding on small-molecule microarray). The test can be described thus: small molecules binding Wnt5a protein – biophysical, small-molecule microarray, 635/667 nm fluorescence, primary screen (AID 1142).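 Also: fluorescence read at 667 nm with signal to noise per printed feature.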 The following applies: 635 nm fluorescence, higher = more signal.
Test [2] is described as follows: ATP-based viability of Huh7 replicon cells – cell-based, CellTiter-Glo luminescence, basal, 48 h, cytotoxicity control for HCV replication inhibitor project, primary screen (AID 1143).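 Also: Huh7 hepatoma cells carrying a hepatitis C replication reporter with no stimulus; test concentration not given here.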 The following applies: higher = more signal, called active from +8 up or from −8 down. Background: A replicon is a self-replicating genome or part of one, used to study replication in cells.

The nature of test [3]: Pseudomonas biofilm growth suppression – PAO1 strain, BacTiter-Glo luminescence, LB-PBS, primary screen (AID 1144). The note with it: P. aeruginosa PAO1 biofilm, 12 h, higher = more signal.
Test [4] is described as follows: basal CRE-LacZ reporter activity in PC12 – cell-based, unstimulated, primary screen (AID 1145). The following applies: no forskolin, luminescence, 4.5 h, higher = more signal, called active from +8 up or from −8 down.
The nature of test [5]: forskolin-driven CRE-LacZ activity in PC12 – cell-based, CRE-LacZ reporter, forskolin-stimulated, primary screen (AID 1146).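 Also: PC12 cells with 6xCRE LacZ reporter stimulated by forskolin 10 µM; beta-galactosidase reporter signal reflecting CREB driven transcription.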 The note with it: luminescence, 4.5 h, higher = more signal, called active from +8 up or from −8 down.
Test [6] addresses Streptavidin (Streptomyces avidinii) (UniProt P22629). As to the kind of experiment: compounds binding control protein streptavidin – biophysical, small-molecule microarray, 635/667 nm fluorescence, artefact control for SMM compound annotation, primary screen (AID 1147).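 Also: signal reflects streptavidin binding to arrayed compounds as a control protein.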 The note with it: higher = more signal.
Test [7] in a line: probe aInhba binding on compound microarray – biochemical, small-molecule microarray, 635/667 nm fluorescence, primary screen (AID 1148).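 Also: score merges 667nm spot fluorescence with signal-to-noise for antibody binding to printed compounds.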 The note with it: higher = more signal.
For test [8], the target named is Torsin-1A (Homo sapiens) (UniProt O14656). As to the kind of experiment: TOR1A wild-type binding on microarray – cell lysate, small-molecule microarray, lysate, 635/667 nm, primary screen (AID 1149). The following applies: COS7 hTOR1A-WT lysate, 635 nm fluorescence, higher = more signal.
The target is the same in test [9]. As to the kind of experiment: torsin A mutant lysate binding on microarrays – cell lysate, small-molecule microarray, COS7 lysate, 635/667 nm fluorescence, primary screen (AID 1150).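 Also: score pools 667 nm emission and signal to noise measuring lysate protein binding.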 The note with it: COS7 hTOR1A mutant lysate, 635 nm fluorescence, higher = more signal.
For test [10], the system named is Sonic hedgehog protein (Shh). As to the kind of experiment: Sonic hedgehog microarray binding compounds – biochemical, small-molecule microarray, 635/667 nm fluorescence, primary screen (AID 1151).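 Also: Shh protein binding to compounds spotted on small-molecule microarray slides; score combines spot fluorescence intensity with signal-to-noise across triplicate slides.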 The following applies: 635 nm fluorescence, higher = more signal.
Test [11] is described as follows: optical density shifts of acrAB sulA E. coli – strain DRC41, OD650, 48 h, E. coli filamentation inducer project, primary screen (AID 1152).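 Also: E. coli MC1000 strain DRC41 lacking acrAB efflux pump and sulA.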 The following applies: higher = more signal, called active from +8 up or from −8 down.
Test [12] is described as follows: probe aLefty1 binding on compound microarray – biochemical, small-molecule microarray, 635/667 nm fluorescence, primary screen (AID 1153).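 Also: score merges spot fluorescence with signal-to-noise ratio from the scanned slide images.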 The following applies: higher = more signal.
Test [13] is described as follows: plasmodial surface anion channel blockers, osmotic lysis – cell-based, P. falciparum Indochina, OD700, 1 h, primary screen (AID 1154). The note with it: P. falciparum Indochina infected RBC osmotic lysis, higher = more signal, called active from +8 up or from −8 down.
A short description of test [14]: plasmodial surface anion channel blockers, osmotic lysis – cell-based, P. falciparum Indochina, OD700, 2 h, primary screen (AID 1155).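 Also: lysis reports solute entry through the parasite surface anion channel PSAC.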 The following applies: P. falciparum Indochina infected erythrocytes, higher = more signal, called active from +8 up or from −8 down.
Test [15] in a line: changes in parasitized red cell lysis, either direction – P. falciparum Indochina, OD700, 3 h, PSAC antagonist project, primary screen (AID 1156). The note with it: P. falciparum-infected erythrocytes, osmotic lysis, higher = more signal, called active from +8 up or from −8 down.
Test [16] is described as follows: plasmodial surface anion channel blockers, osmotic lysis – cell-based, P. falciparum Indochina, OD700, 18 h, primary screen (AID 1157). The note with it: P. falciparum Indochina infected erythrocytes, osmotic lysis OD700, 18 h; higher = more signal, called active from +8 up or from −8 down.
Test [17] can be described thus: S6 kinase pathway phospho-S6 level changes – cell-based, A549, cytoblot, luminescence, serum-stimulated, primary screen (AID 1158).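 Also: serum-stimulated A549 lung adenocarcinoma cells; signal is phosphorylated S6 detected by cytoblot immunostaining with HRP secondary.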 The following applies: 5 h, higher = more signal.
Test [18] has as its target NADPH oxidase 2 (Homo sapiens) (UniProt P04839). As to the kind of experiment: compounds shifting NOX2 Amplex Red fluorescence – cell-based, HEK293-NOX2, PMA-stimulated, NOX inhibitor project, primary screen (AID 1159). Also: test concentration not given here. The following applies: 45 min, higher = more signal, called active from +8 up or from −8 down.
The target of test [19] is NADPH oxidase 4 (Homo sapiens) (UniProt Q9NPH5). The test can be described thus: compounds shifting NOX4 Amplex Red fluorescence – cell-based, HEK293-NOX4, tetracycline-induced, NOX inhibitor project, primary screen (AID 1160). The following applies: HEK293-NOX4, Amplex Red H2O2 fluorescence, 45 min; higher = more signal, called active from +8 up or from −8 down.
For test [20], the target named is NADPH oxidase 5 (Homo sapiens) (UniProt Q96PH1). As to the kind of experiment: compounds shifting NOX5 Amplex Red fluorescence – cell-based, HEK293-NOX5, NOX inhibitor project, primary screen (AID 1161). The following applies: HEK293-NOX5, ionomycin, 45 min, higher = more signal.

Calls of active or inactive are those of the source. Unless noted, no rule for the calls is given here.

Chain of NADPH oxidase 4 (Homo sapiens) (Q9NPH5 whole entry, looked up): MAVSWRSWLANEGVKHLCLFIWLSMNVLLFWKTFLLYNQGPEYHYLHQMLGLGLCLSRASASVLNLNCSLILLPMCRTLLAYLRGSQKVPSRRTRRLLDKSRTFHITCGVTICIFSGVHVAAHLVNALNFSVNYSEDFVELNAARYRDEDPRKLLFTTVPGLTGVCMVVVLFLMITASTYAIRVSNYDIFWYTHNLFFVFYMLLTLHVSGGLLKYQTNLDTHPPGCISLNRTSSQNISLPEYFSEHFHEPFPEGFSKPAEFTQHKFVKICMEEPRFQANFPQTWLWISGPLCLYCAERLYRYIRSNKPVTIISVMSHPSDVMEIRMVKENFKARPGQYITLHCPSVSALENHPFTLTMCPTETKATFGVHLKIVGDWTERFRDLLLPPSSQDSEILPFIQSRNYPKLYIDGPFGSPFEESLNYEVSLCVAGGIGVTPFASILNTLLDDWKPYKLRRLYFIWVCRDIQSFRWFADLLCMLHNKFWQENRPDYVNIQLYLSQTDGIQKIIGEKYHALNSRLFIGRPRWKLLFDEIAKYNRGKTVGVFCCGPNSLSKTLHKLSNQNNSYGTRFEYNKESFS
Chain of NADPH oxidase 2 (Homo sapiens) (P04839 whole entry, looked up): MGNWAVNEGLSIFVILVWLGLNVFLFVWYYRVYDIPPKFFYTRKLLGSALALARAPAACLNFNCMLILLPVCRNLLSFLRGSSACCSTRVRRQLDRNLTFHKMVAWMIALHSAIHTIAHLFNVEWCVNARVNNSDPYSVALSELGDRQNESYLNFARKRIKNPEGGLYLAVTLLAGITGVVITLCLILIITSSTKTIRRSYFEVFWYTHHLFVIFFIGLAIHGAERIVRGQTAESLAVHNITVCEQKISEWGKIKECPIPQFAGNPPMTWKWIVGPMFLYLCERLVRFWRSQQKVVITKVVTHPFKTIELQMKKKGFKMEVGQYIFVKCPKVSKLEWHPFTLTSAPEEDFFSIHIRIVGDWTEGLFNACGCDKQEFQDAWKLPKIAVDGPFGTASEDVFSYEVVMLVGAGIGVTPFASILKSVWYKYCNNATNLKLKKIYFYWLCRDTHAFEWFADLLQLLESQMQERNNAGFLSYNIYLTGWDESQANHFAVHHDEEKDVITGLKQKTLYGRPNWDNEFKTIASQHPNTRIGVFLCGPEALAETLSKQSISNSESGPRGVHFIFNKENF
Chain of NADPH oxidase 5 (Homo sapiens) (Q96PH1 whole entry, looked up): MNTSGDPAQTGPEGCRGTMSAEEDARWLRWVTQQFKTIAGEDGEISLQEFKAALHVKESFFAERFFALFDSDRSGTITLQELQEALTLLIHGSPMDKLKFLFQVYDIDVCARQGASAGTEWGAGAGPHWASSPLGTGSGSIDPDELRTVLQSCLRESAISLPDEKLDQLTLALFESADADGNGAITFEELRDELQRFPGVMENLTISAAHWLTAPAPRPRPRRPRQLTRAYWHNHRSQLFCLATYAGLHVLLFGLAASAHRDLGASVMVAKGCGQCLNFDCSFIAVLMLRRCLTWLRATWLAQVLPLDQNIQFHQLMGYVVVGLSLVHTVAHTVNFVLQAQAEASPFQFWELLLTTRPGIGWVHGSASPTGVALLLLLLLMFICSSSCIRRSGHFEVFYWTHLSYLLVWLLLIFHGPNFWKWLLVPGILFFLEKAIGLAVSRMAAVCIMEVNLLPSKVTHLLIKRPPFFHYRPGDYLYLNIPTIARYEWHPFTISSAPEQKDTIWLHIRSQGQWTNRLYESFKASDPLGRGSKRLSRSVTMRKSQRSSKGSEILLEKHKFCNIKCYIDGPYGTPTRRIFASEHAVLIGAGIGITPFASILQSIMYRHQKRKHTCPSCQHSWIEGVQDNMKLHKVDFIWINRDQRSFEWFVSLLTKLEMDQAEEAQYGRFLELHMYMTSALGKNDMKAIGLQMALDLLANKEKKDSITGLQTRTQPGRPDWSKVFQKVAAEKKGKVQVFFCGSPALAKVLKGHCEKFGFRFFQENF
Chain of Streptavidin (Streptomyces avidinii) (P22629 whole entry, looked up): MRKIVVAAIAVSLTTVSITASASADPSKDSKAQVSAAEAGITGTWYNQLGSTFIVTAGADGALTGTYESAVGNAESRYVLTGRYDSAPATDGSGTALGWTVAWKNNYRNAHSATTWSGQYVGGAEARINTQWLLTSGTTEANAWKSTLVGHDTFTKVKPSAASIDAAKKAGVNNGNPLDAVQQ
Chain of Torsin-1A (Homo sapiens) (O14656 whole entry, looked up): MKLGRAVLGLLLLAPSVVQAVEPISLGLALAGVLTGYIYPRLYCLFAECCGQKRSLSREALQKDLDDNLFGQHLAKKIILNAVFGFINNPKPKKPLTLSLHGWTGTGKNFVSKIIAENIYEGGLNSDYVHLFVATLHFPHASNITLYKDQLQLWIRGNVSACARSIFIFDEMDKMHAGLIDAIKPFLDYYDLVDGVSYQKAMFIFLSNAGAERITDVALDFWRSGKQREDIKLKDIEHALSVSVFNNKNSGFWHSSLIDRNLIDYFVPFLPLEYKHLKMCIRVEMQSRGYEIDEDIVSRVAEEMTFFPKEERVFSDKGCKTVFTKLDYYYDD

For the compound `O=C1[C@H]2[C@H]3[C@H](O)[C@H](O)CC(=NO[C@@H]4O[C@H](CO)[C@@H](O)[C@H](O)[C@H]4O)[C@H]3CC[C@H]2C(=O)N1C1CCCCC1`, the composite z-score is -0.0314 in test [1]; -0.534 in [6]; -0.0313 in test [7]; 1.03 with Torsin-1A (Homo sapiens) [8]; 0.843 in the test with Torsin-1A (Homo sapiens) [9]; 0.61 in test [10]. The composite z-score in [12] is -0.0046. The z-score in test [2] was 0.582 (inactive); in test [3], 0.423 (inactive); in [4], -0.0175 (inactive); in [5] it was 0.234 (inactive); in test [11], -0.094 (inactive); in test [13], 3.65 (inactive). Moreover, the z-score in test [14] was -0.0811 (inactive); in test [15], -0.284 (inactive); in test [16], -0.136 (inactive); in [17], 0.561; in test [18], -0.717 (inactive); in test [19], 1.15 (inactive). Besides, in test [20], the z-score is 0.329.
Turning to `COC(=O)[C@H](C)NC(=O)CCC1CC(OC(=O)NCc2ccc3c(c2)OCO3)CC2(CCCC(COC(=O)NCCOc3ccccc3)O2)O1` (stereo not given in full), the composite z-score in test [1] was 0.12; in test [6], 0.607; in test [7], -0.128; with Torsin-1A (Homo sapiens) [8], 0.248; with Torsin-1A (Homo sapiens) [9], 0.492; in [10] it was 1.67. Besides, the composite z-score in test [12] is -0.414. Moreover, the z-score in test [2] is -1.55 (inactive); in test [3], -1.53 (inactive); in test [4] it was -0.349 (inactive); in test [5] it was -0.422 (inactive); in [11], -0.638 (inactive); in test [13] it was -1.1 (inactive). Also, the z-score is -0.123 (inactive) in [14]; -0.409 (inactive) in test [15]; -0.323 (inactive) in test [16]; 1.48 in test [17]; -0.245 (inactive) in [18]; 0.758 (inactive) in test [19]. Besides, the z-score in test [20] was determined as 0.214.
Take `CN1C(=O)[C@@]2(CCC(=O)OC(C)(C)C)N=C(c3ccc(OCCCO)cc3)O[C@H]2c2ccccc21`: the composite z-score in [1] is 0.0942; in test [6] it was -0.235; in [7], 0.0649; in the test with Torsin-1A (Homo sapiens) [8] it was -0.132; with Torsin-1A (Homo sapiens) [9] it was 0.43; in test [10] it was 1.5. The composite z-score in [12] was determined as 0.0959. For the same compound, the z-score was -4.68 (inactive) in test [2]; -1.73 (inactive) in [3]; 0.652 (inactive) in test [4]; -1.92 (inactive) in test [5]; 1.02 (inactive) in test [11]; 30.8 (active) in test [13]. For the same compound, the z-score in test [14] is 26.6 (active); in [15], 1.7 (inactive); in [16], 1.11 (inactive); in [17], 1.09; in [18], -2.05 (inactive); in [19] it was 0.112 (inactive). In addition, in [20], the z-score was -1.43.
With `COC(=O)[C@@]1(Cc2ccccc2)[C@H]2c3cc(C(=O)N4CCCC4)n(Cc4ccccn4)c3C[C@H]2CN1C(=O)c1ccccc1`, the composite z-score in test [1] is 1.25; in [6], 1.02; in test [7], 0.74; with Torsin-1A (Homo sapiens) [8] it was 0.671; with Torsin-1A (Homo sapiens) [9], 1.91; in [10], -0.369. Further, in test [12], the composite z-score came out at 1.27. In addition, the z-score was -1.5 (inactive) in test [2]; -1.42 (inactive) in test [3]; 0.201 (inactive) in [4]; 1.06 (inactive) in test [5]; -1.04 (inactive) in test [11]; 2.24 (inactive) in test [13]. The z-score in test [14] is 0.278 (inactive); in test [15] it was 2.27 (inactive); in [16], 1.03 (inactive); in test [17], 0.741; in [18] it was 0.401 (inactive); in [19], -1.83 (inactive). Moreover, in [20], the z-score was -3.72.
As for `CCOC(=O)C1=CC[C@H]2C(=O)N(CC)C(=O)[C@@H]12`, the composite z-score in test [1] was 0.281; in test [6] it was 0.0789; in test [7], -0.0719; with Torsin-1A (Homo sapiens) [8], 0.483; with Torsin-1A (Homo sapiens) [9] it was -0.552; in [10], 0.13. In addition, in [12], the composite z-score was -0.0412. For the same compound, the z-score was -0.0046 (inactive) in [2]; -0.929 (inactive) in test [3]; -0.228 (inactive) in test [4]; 0.687 (inactive) in test [5]; -0.457 (inactive) in test [11]; 1.09 (inactive) in test [13]. The z-score in [14] was 1.21 (inactive); in test [15], 0.253 (inactive); in [16], 0.804 (inactive); in test [17], -0.45; in test [18] it was -0.0988 (inactive); in test [19], 0.484 (inactive). For the same compound, the z-score in test [20] was determined as 0.829.
